# Experimental data: the supplement of paper PMC6609913
# Structures can show the parent of a compound that is named as a salt. ± gives the standard deviation of the averaged measurements. Over roughly 1,300 compounds, “normalised cell viability” has its median near 1; the lowest 2% begin near 0.14. This excerpt belongs to a sample that is enriched for the lowest values.
# System: V-C8 (BRCA2-deficient hamster cells)
# Test: normalised cell viability (fraction of plate median); higher = more viable cells (less toxic)
# Conditions: 5 µM
# Outline: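 Cell viability was measured with a resazurin assay, normalised to the plate median (modified robust per cent of sample) and averaged over triplicate wells. Hamster V-C8 cells lacking BRCA2 and V-C8 cells with BRCA2 restored were seeded in 96-well plates. After 24 h, library drugs from 10 mM DMSO stocks were added at a final 5 μM in 100 μl medium and left for 3 days (screen 1) or 6 days (screen 2), with solvent-only wells alongside.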
Structure (SMILES),normalised cell viability (treatment time: 3 days),normalised cell viability (treatment time: 6 days)
COCCOC(=O)C1=C(C)NC(C)=C(C(=O)OC/C=C/c2ccccc2)C1c1cccc([N+](=O)[O-])c1 (stereo not drawn) [Cilnidipine],0.98 ± 0.03,1.01 ± 0.015
COc1cccc2c1C(=O)c1c(O)c3c(c(O)c1C2=O)C[C@@](O)(C(=O)CO)C[C@@H]3O[C@H]1C[C@H](N)[C@H](O)[C@H](C)O1 [Doxorubicin hydrochloride],0.127 ± 0.0054,0.113 ± 0.0072
N=C(N)NC(=N)NCCc1ccccc1 [Phenformin hydrochloride],0.955 ± 0.035,0.96 ± 0.052
N#Cc1ccc(C2CCCc3cncn32)cc1 (stereo not drawn) [Fadrozole hydrochloride],1.01 ± 0.087,0.97 ± 0.079
COC(=O)Nc1nc2cc([S+]([O-])c3ccccc3)ccc2[nH]1 (stereo not drawn) [Oxfendazol],0.712 ± 0.076,0.775 ± 0.014
Cc1c(Nc2ncccc2C(=O)O)cccc1C(F)(F)F [Flunixin meglumine],1.1 ± 0.11,1.03 ± 0.037
CC(C)c1ccc2oc3nc(N)c(C(=O)O)cc3c(=O)c2c1 [Amlexanox],0.933 ± 0.034,1.03 ± 0.089
Cc1nccn1CC1CCc2c(c3ccccc3n2C)C1=O (stereo not drawn) [Ondansetron Hydrochloride],1.07 ± 0.04,1.1 ± 0.082
CCN(CC)CCOC(=O)C(Cc1cccc2ccccc12)CC1CCCO1 (stereo not drawn) [Nafronyl oxalate],0.1613 ± 0.00033,0.14 ± 0.0088
CN[C@H](CC(C)C)C(=O)N[C@H]1C(=O)N[C@@H](CC(N)=O)C(=O)N[C@H]2C(=O)N[C@H]3C(=O)N[C@H](C(=O)N[C@H](C(=O)O)c4cc(O)cc(O)c4-c4cc3ccc4O)[C@H](O)c3ccc(c(Cl)c3)Oc3cc2cc(c3O[C@@H]2O[C@H](CO)[C@@H](O)[C@H](O)[C@H]2O[C@H]2C[C@](C)(N)[C@H](O)[C@H](C)O2)Oc2ccc(cc2Cl)[C@H]1O [Vancomycin hydrochloride],0.159 ± 0.01,0.141 ± 0.0064
O=C(O)[C@H]1/C(=C/CO)O[C@@H]2CC(=O)N21 [Potassium clavulanate],1 ± 0.03,0.984 ± 0.039
CCCCCNC(=N)N/N=C/c1c[nH]c2ccc(OC)cc12 [Tegaserod maleate],0.124 ± 0.011,0.164 ± 0.016
O=C(O)c1cc(/N=N/c2ccc(S(=O)(=O)Nc3ccccn3)cc2)ccc1O [Sulfasalazine],1.03 ± 0.056,0.993 ± 0.046
CC=CC(=O)N(CC)c1ccccc1C [Crotamiton],0.866 ± 0.12,0.929 ± 0.025
Cc1ncc(C[n+]2csc(CCO)c2C)c(N)n1 [Thiamine hydrochloride],1.05 ± 0.029,1.05 ± 0.016
COC(=O)Nc1nc2cc(Sc3ccccc3)ccc2[nH]1 [Fenbendazole],0.187 ± 0.0098,0.181 ± 0.013
COC(=O)Nc1nc2cc(C(=O)c3ccccc3)ccc2[nH]1 [Mebendazole],0.164 ± 0.0056,0.13 ± 0.0086
CCN(CC)CCN[C@@H](C(=O)OCCC(C)C)c1ccccc1 [Camylofine chlorhydrate],1.07 ± 0.065,0.978 ± 0.027
CN1CCCC(CC2c3ccccc3Sc3ccccc32)C1 (stereo not drawn) [Metixene hydrochloride],0.57 ± 0.02,0.69 ± 0.052
CC(=O)N(O)CCCCCNC(=O)CCC(=O)N(O)CCCCCNC(=O)CCC(=O)N(O)CCCCCN [Deferoxamine mesylate],0.305 ± 0.021,0.198 ± 0.011
CCCOc1ccc2[nH]c(NC(=O)OC)nc2c1 [Oxibendazol],0.185 ± 0.0067,0.183 ± 0.0049
CC(C)OC(=O)CCC/C=C\C[C@@H]1[C@@H](CC[C@@H](O)CCc2ccccc2)[C@H](O)C[C@@H]1O [Latanoprost],1.13 ± 0.11,1.05 ± 0.041

Structure (SMILES),normalised cell viability (treatment time: 3 days),normalised cell viability (treatment time: 6 days)
Cc1nc(=O)c2cc(CN(C)c3ccc(C(=O)N[C@@H](CCC(=O)O)C(=O)O)s3)ccc2[nH]1 [Raltitrexed],0.332 ± 0.028,0.432 ± 0.075
Cc1cc2cc3c(C)cc(=O)oc3c(C)c2o1 [Trioxsalen],1.04 ± 0.047,1.07 ± 0.027
Cc1ccccc1C(OCCN(C)C)c1ccccc1 (stereo not drawn) [Orphenadrine hydrochloride],1.05 ± 0.14,0.964 ± 0.14
CC(C)(C)C(=O)OCOC(=O)[C@@H]1N2C(=O)[C@@H](NC(=O)[C@H](N)c3ccccc3)[C@H]2SC1(C)C [Pivampicillin],1.02 ± 0.075,1.01 ± 0.1
COc1cccc2c1C(=O)c1c(O)c3c(c(O)c1C2=O)C[C@@](O)(C(=O)CO)C[C@@H]3O[C@H]1C[C@H](N)[C@@H](O)[C@H](C)O1 [Epirubicin hydrochloride],0.123 ± 0.013,0.163 ± 0.016
COc1ccc2[nH]cc(CCNC(C)=O)c2c1 [Melatonin],1.16 ± 0.068,1 ± 0.058
COC1=C(OC)C(=O)C(CCCCCCCCCCO)=C(C)C1=O [Idebenone],0.648 ± 0.036,0.713 ± 0.04
CCN(CC)CCOC(=O)C(c1ccccc1)c1ccccc1 [Adiphenine hydrochloride],0.976 ± 0.021,1.02 ± 0.039
"c1ccc(CNc2ncnc3nc[nH]c23)cc1 [Aminopurine, 6-benzyl]",0.947 ± 0.1,0.94 ± 0.075
Nc1ccc(O)c(C(=O)O)c1 [Mesalamine],1.09 ± 0.028,1.14 ± 0.27
CN1CCN(c2c(F)cc3c(=O)c(C(=O)O)cn(CCF)c3c2F)CC1 [Fleroxacin],0.982 ± 0.046,0.977 ± 0.051
"CC(C)NCC(O)c1ccc(O)c(O)c1 (single isomer, unassigned; (+)) [(+)-Isoproterenol (+)-bitartrate salt]",1.028 ± 0.0063,0.926 ± 0.063
"C[C@@]1(O)CCOC(=O)C1 [Mevalonic-D, L acid lactone]",1.12 ± 0.05,1.05 ± 0.18
"CC(C)NCC(O)c1ccc(O)c(O)c1 (single isomer, unassigned; (-)) [(-)-Isoproterenol hydrochloride]",1 ± 0.035,0.952 ± 0.015
"O=C1C=CC(=O)c2c1ccc1c2ccc2ccccc21 [Chrysene-1,4-quinone]",1.02 ± 0.061,1.06 ± 0.12
CC(C)Cn1cnc2c(N)nc3ccccc3c21 [Imiquimod],1.11 ± 0.044,1.02 ± 0.064
Cc1cc(NC(=O)C2=C(O)c3ccccc3S(=O)(=O)N2C)no1 [Isoxicam],1.04 ± 0.06,1.06 ± 0.042
C#C[C@]1(O)CC[C@H]2[C@@H]3CCC4=CCCC[C@@H]4[C@H]3CC[C@@]21C [Lynestrenol],1.1 ± 0.046,1.12 ± 0.063
COc1cccc2c1C(=O)c1c(O)c3c(c(O)c1C2=O)C[C@@](O)(C(C)=O)C[C@@H]3O[C@H]1C[C@H](N)[C@H](O)[C@H](C)O1 [Daunorubicin hydrochloride],0.141 ± 0.011,0.124 ± 0.0055
COc1c(O[C@@H]2O[C@H](CO)[C@@H](O)[C@H](O)[C@H]2O)cc2c(c1OC)-c1ccc(SC)c(=O)cc1[C@@H](NC(C)=O)CC2 [Thiocolchicoside],1.22 ± 0.36,0.97 ± 0.017
CCOc1ccc2c(c1)C(C)=CC(C)(C)N2 [Ethoxyquin],0.883 ± 0.014,1.2 ± 0.26
Nc1c2ccccc2nc2ccccc12 [Aminacrine],0.127 ± 0.015,0.164 ± 0.015

Structure (SMILES),normalised cell viability (treatment time: 3 days),normalised cell viability (treatment time: 6 days)
CC(C)NC(=N)NC(=N)Nc1ccc(Cl)cc1 [Proguanil hydrochloride],0.196 ± 0.012,0.189 ± 0.014
Nc1c2c(nc3ccccc13)CCCC2 [Tacrine hydrochloride],0.984 ± 0.031,1.1 ± 0.049
CC(C)(C)NCC(O)COc1cccc2c1CC(O)C(O)C2 (stereo not drawn) [Nadolol],1.02 ± 0.073,1.04 ± 0.035
C1CCC(C(CC2CCCCN2)C2CCCCC2)CC1 (stereo not drawn) [Perhexiline maleate],0.126 ± 0.011,0.109 ± 0.0083
COC(=O)Nc1nc2cc(C(=O)c3cccs3)ccc2[nH]1 [Nocodazole],0.147 ± 0.0062,0.128 ± 0.004
CC[C@]12CCCN3CCc4c(n(c5ccccc45)C(=O)C1)[C@@H]32 [Eburnamonine (-)],0.362 ± 0.016,0.643 ± 0.11
COC(=O)Nc1nc2cc(C(=O)c3ccc(F)cc3)ccc2[nH]1 [Flubendazol],0.148 ± 0.019,0.16 ± 0.0047
O=C1NCN(c2ccccc2)C12CCN(CCCC(c1ccc(F)cc1)c1ccc(F)cc1)CC2 [Fluspirilen],0.472 ± 0.045,0.235 ± 0.12
Cc1cc(-n2c(=O)[nH]c(=O)n(C)c2=O)ccc1Oc1ccc(SC(F)(F)F)cc1 [Toltrazuril],1.07 ± 0.044,1 ± 0.073
CCN(CC)CCOC(=O)C(c1ccccc1)C1CCCCC1 (stereo not drawn) [Drofenine hydrochloride],1.02 ± 0.038,1.02 ± 0.07
N=C(NCCCCCCNC(=N)NC(=N)Nc1ccc(Cl)cc1)NC(=N)Nc1ccc(Cl)cc1 [Chlorhexidine],0.129 ± 0.0057,0.101 ± 0.0054
CN(C)[C@@H]1C(O)=C(C(N)=O)C(=O)[C@@]2(O)C(O)=C3C(=O)c4c(O)cccc4[C@@](C)(O)[C@H]3[C@H](O)[C@@H]12 [Oxytetracycline dihydrate],0.991 ± 0.015,0.945 ± 0.05
Clc1ccccc1CN1CCc2sccc2C1 [Ticlopidine hydrochloride],1.1 ± 0.032,1.08 ± 0.064
CC(=C(CCO)SSCC1CCCO1)N(C=O)Cc1cnc(C)nc1N (stereo in doubt) [Fursultiamine Hydrochloride],1.03 ± 0.025,1.03 ± 0.0084
CC(=O)NC[C@H]1CN(c2ccc(N3CCOCC3)c(F)c2)C(=O)O1 [Linezolid],1.04 ± 0.039,0.972 ± 0.047
CC(CN(C)C)C(C)(O)Cc1ccc(Cl)cc1 (stereo not drawn) [Clobutinol hydrochloride],1.05 ± 0.13,1.11 ± 0.064
CCCCc1cc2ccccc2c(OCCN(C)C)n1 [Dimethisoquin hydrochloride],1.03 ± 0.087,1.04 ± 0.05
Cn1c(=O)c2c(ncn2CCO)n(C)c1=O [Etofylline],1.03 ± 0.052,0.996 ± 0.039
Clc1ccc(C(Cn2ccnc2)OCc2ccsc2Cl)c(Cl)c1 (stereo not drawn) [Tioconazole],0.97 ± 0.046,0.966 ± 0.059
C=C(NC(=O)C(=C)NC(=O)c1csc(C2=N[C@@H]3c4csc(n4)[C@H]4NC(=O)c5csc(n5)[C@H]([C@](C)(O)[C@@H](C)O)NC(=O)[C@H]5CSC(=N5)/C(=C/C)NC(=O)[C@H]([C@@H](C)O)NC(=O)c5csc(n5)[C@]3(CC2)NC(=O)[C@H](C)NC(=O)C(=C)NC(=O)[C@H](C)NC(=O)[C@H]([C@@H](C)CC)N[C@@H]2C=Cc3c([C@H](C)O)cc(nc3[C@H]2O)C(=O)O[C@@H]4C)n1)C(N)=O [Thiostrepton],0.14 ± 0.011,0.126 ± 0.0091
